In PubChem BioAssay (NCI) one finds growth data, which are given here for six compounds.

The panel holds about 83,000 compounds, 20% with a hit somewhere; the sample as a whole holds those more often.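 Plates (96-well) were seeded with cells, treated with compound at one concentration, and incubated for 48 hours before percent growth was determined.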 A number with no mark means an inactive call. Calls of active or inactive are those of the source. The calls were made as follows: active = growth percent below 10; inactive = the rest.

The assay relates to MDA-MB-468 breast. As to the kind of experiment: NCI-60 one-dose screen, 48 h (100 = growth as untreated, 0 = no growth, -100 = all killed). Particulars: 10 µM unless noted.

Consider `Oc1cccc(-c2nc(N3CCOCC3)c3c4c(sc3n2)CCCC4)c1`, for which the growth is 46.1%.
Next, `CCCCCCCCCCC(C[N+](C)(C)C/C=C/c1ccccc1)C(O)c1ccccc1` (stereo unspecified): -69.4% (active); `Cn1c2c(Cl)c(Cl)ccc2c2c(C#N)c[nH]c(=O)c21`: 111%.
Next, `CSc1nc(N)c2c(n1)NC(c1ccccc1)C1CCc3ccccc3C1=N2` (stereo unspecified): 76.4%.
As for `COc1ccc(C2C(C#N)=C(N)Oc3c2ccc2ccccc32)cc1` (stereo unspecified), the growth was 14.5%.
Take `C=C1C(=O)O[C@H]2[C@H]1CC/C(COC(=O)NCc1ccc(OC)cc1)=C\CC[C@@]1(C)O[C@@H]21`: the growth is 27.7%.
